Out of some 3,300 compounds screened, about 280 (8.5%) were called active. The full list was thinned out, with actives kept by preference. Unmarked numbers belong to inactive results.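 How the source made its calls: active means mean growth inhibition over the two runs of 50% or more; inactive means mean growth inhibition under 50%.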

The nature of the assay: A549 NSCLC cell proliferation inhibitors – ATP luminescence, human non-small cell lung line, primary screen (AID 371).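 Further: compound exposure lasted 72 h before the ATP read; 0% = untreated cell signal and 100% = no luminescence left.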 To be noted: at 10 µM, stronger effect = higher value.
In the case of `CC(Sc1ccc2ccccc2n1)C(=O)O` (stereo unspecified), the growth inhibition was -2.6%.

`c1ccc(-n2c(Cc3cccnc3)nc3cnccc32)cc1`: the growth inhibition was -4.36%.

Regarding `CCc1nc(N)nc(N)c1-c1ccc(Cl)cc1`, the growth inhibition was 79.6% (active).

`N#Cc1c(N2CCOCC2)nc(-c2ccco2)c2c1CCCC2`: the growth inhibition was 7.04%.

For `OCCOCCNc1ncnc2c1cnn2-c1ccccc1`, the growth inhibition was 5.28%.

As for `COCCCNC(=O)C(C#N)c1nc2ccccc2nc1N1CCCC1` (stereo unspecified), the growth inhibition is 9.56%.

For the compound `COC(=O)c1ccccc1OCc1cccc(C)n1`, the growth inhibition is 6.89%.

As for `CN1CCN(CCCN2c3ccccc3Sc3ccc(C(F)(F)F)cc32)CC1`, the growth inhibition is 93.1% (active).

For `Cn1c(=O)oc2cc(C(=O)c3ccccc3)ccc21`, the growth inhibition was 13.3%.

For the compound `CNC(=O)c1cc2ccccc2o1`, the growth inhibition is -3.18%.

With `CC1(C)CC(=O)C(C=NCCN2CCN(C(=O)C34CC5CC(CC(C5)C3)C4)CC2)=C(O)C1`, the growth inhibition was 3.05%.

For the compound `COc1ccc(OC)c(C2C(C#N)=C(N)Oc3cc(C)n(Cc4ccccn4)c(=O)c32)c1` (stereo unspecified), the growth inhibition is -2.3%.

Regarding `COc1ccccc1-c1nnc2sc(COc3ccccc3)nn12`, the growth inhibition was 22%.

Regarding `CC1(C)Cc2c(C#N)c(NCCN3CCOCC3)nc(-c3ccco3)c2CO1`, the growth inhibition was 3.05%.

For `O=C(CCCN1C(=O)c2ccccc2C1=O)N1CCC(c2ccccc2)C1` (stereo unspecified), the growth inhibition was -0.61%.

As for `CCC(=O)Nc1nc2ccccc2n1CCN(C)C`, the growth inhibition was 4.62%.

On to `CNCCC(Oc1ccc(C(F)(F)F)cc1)c1ccccc1` (stereo unspecified), for which the growth inhibition is 91.3% (active).

Regarding `CCCCCC(=O)O[C@]1(C(C)=O)CC[C@H]2[C@@H]3CCC4=CC(=O)CC[C@]4(C)[C@H]3CC[C@@]21C`, the growth inhibition is 73.5% (active).

Turning to `O=c1c2ccccc2[nH]c(=S)n1CCN1CCC(=C(c2ccc(F)cc2)c2ccc(F)cc2)CC1`, the growth inhibition was 69.1% (active).

On to `c1ccc(CSc2nnc(SCc3ccccn3)s2)nc1`, for which the growth inhibition is -7.61%.

Turning to `Cc1[nH]nc2c1C(CCc1ccccc1)C(C#N)=C(N)O2` (stereo unspecified), the growth inhibition was 0.1%.

As for `Cc1nnc(SCC(=O)N2CCC(C(N)=O)CC2)s1`, the growth inhibition is -21.6%.

On to `COC(=O)C(NC(=O)c1ccccc1)(Nc1nc(C)cs1)C(F)(F)F` (stereo unspecified), for which the growth inhibition was 4.51%.

For the compound `COc1cccc(N2CCN(C(=O)c3ccc(=O)oc3)CC2C)c1` (stereo unspecified), the growth inhibition is -1.33%.

With `C=CCOc1nc2c(c(=O)n(C)c(=O)n2C)n1Cc1c(Cl)cccc1Cl`, the growth inhibition was 25.2%.

Turning to `Nc1ncnc2c1ncn2[C@@H]1O[C@H](CO)[C@@H](O)[C@H]1O`, the growth inhibition is 1.29%.

For the compound `Cc1cccn2c(=O)c3cc(C(N)=S)c(=N)n(CCCOC(C)C)c3nc12`, the growth inhibition was 51.3% (active).

On to `Cc1cccc(-n2ncc3c(NCc4ccco4)ncnc32)c1`, for which the growth inhibition is 63% (active).

For the compound `CCOC(=O)c1ccc(N2CC(O)=C(c3nc4ccccc4c(=O)[nH]3)C2=N)cc1`, the growth inhibition is 2.08%.

On to `COc1ccc(Cn2c(=O)c3c(nc(NCCO)n3C)n(C)c2=O)cc1`, for which the growth inhibition was 3.12%.

Turning to `CSc1nc(N)nc(SCC(=O)OC(C)C)c1C#N`, the growth inhibition is 17%.

For the compound `Clc1ccc(-n2ncc3c(NCc4ccco4)ncnc32)cc1`, the growth inhibition was 51.6% (active).

Consider `CCn1cc(C(=O)NCC2CCCO2)c(=O)c2cc(F)c(N3CCN(C)CC3)cc21` (stereo unspecified), for which the growth inhibition is -0.9%.

For the compound `CC1(C)CC(=O)C=C(N=CC2=C(O)CC(C)(C)CC2=O)C1`, the growth inhibition is 1.19%.

Consider `CCCC(=O)Nc1nn(CCC)c2nc3ccccc3cc12`, for which the growth inhibition is -8.01%.

Turning to `C=CC[N+](C)(C)CCCNC(=O)/C=N/O`, the growth inhibition was -6.91%.

For the compound `c1cc(-c2nnc3sc(C4CCCCC4)nn23)ccn1`, the growth inhibition is -0.46%.

With `CCCCCOc1ccc(C(=O)NCC(=O)NCC(=O)OCC)cc1`, the growth inhibition was 36.1%.

As for `CSc1nc2sc3c(c2c2nnnn12)CC(C)(C)OC3`, the growth inhibition is 9.43%.

As for `CN(C)c1ccc(C2C3C(=O)N(c4ccc(C(=O)O)cc4)C(=O)C3ON2c2ccccc2)cc1` (stereo unspecified), the growth inhibition was 4.19%.

On to `COc1ccc([C@@H]2Sc3ccccc3N(CCN(C)C)C(=O)[C@@H]2OC(C)=O)cc1`, for which the growth inhibition was 15.1%.

On to `CC1(C)Cc2ccccc2-c2c1c(=O)n(-c1ccccc1)c1nnnn21`, for which the growth inhibition was 3.31%.

On to `CC(=O)O[C@]1(C(C)=O)CC[C@H]2[C@@H]3C[C@H](C)C4=CC(=O)CC[C@]4(C)[C@H]3CC[C@@]21C`, for which the growth inhibition is 50%.

With `COc1ccccc1-c1nn2c(-c3ccc(C(C)(C)C)cc3)nnc2s1`, the growth inhibition was 83.3% (active).

On to `CCCN(CCC)c1nc2ccccc2nc1C(C#N)C(=O)OC(C)COC` (stereo unspecified), for which the growth inhibition is 52.1% (active).

As to `Cc1ccc(S(=O)(=O)c2cc3c(=O)n4cccc(C)c4nc3n(CC3CCCO3)c2=N)cc1` (stereo unspecified), the growth inhibition was 7.96%.

`CCOC(=O)CC(=O)CSc1nc(N)c(C#N)c(-c2ccc(Cl)cc2)c1C#N`: the growth inhibition is 5.46%.

As to `COCCOCCOCCC(=O)NC1CC2CCC1(C)C2(C)C` (stereo unspecified), the growth inhibition is 0.85%.

In the case of `Cc1nn(CC(=O)NCCN2CCOCC2)c(=O)c2ccccc12`, the growth inhibition is 1.62%.

On to `CC(C)C1Cc2c(C#N)c(N)n(C)c(=S)c2CO1` (stereo unspecified), for which the growth inhibition is 11.2%.

Turning to `Cc1cccc(NC(=O)c2c(C)cc(=O)oc2C)n1`, the growth inhibition is -3.57%.

In the case of `COc1ccc(OC)c(C2=Nn3c(nnc3-c3ccco3)SC2)c1`, the growth inhibition was 23.2%.

Take `COc1cc2nc(N3CCN(C(=O)C4CCCO4)CC3)nc(N)c2cc1OC` (stereo unspecified): the growth inhibition was 15.4%.

With `CCSC(SCC)[C@H](O)[C@@H](O)[C@H](O)[C@H](O)CO`, the growth inhibition was -2.15%.

`CN1CCc2c(C#N)c(N3CCCCC3)nc(NCc3ccccc3)c2C1`: the growth inhibition was 90.4% (active).

On to `CCOC(=O)c1n[nH]c2ccccc12`, for which the growth inhibition is -3.73%.

The record behind these values is PubChem BioAssay AID371 (SRMLSC, 2006).
